Source: PubChem BioAssay (NCI)
The panel holds about 79,000 compounds, 15% with a hit somewhere; the sample as a whole holds those more often. Cut-off read from the data, not from the text of the source: active = growth inhibition above about 70%; inactive = the rest.

What was measured:
[1] = NCI Yeast Anticancer Drug Screen. Data for the rad50 strain (AID 155);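 note: 0% = growth of vehicle-only cultures of the same strain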; settings: S. cerevisiae rad50 strain growth inhibition; at 50.0 µM; hits give high values
Method in brief: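 Compounds were tested on a yeast strain with an engineered DNA damage repair alteration; the reported value is growth inhibition normalised to vehicle treatment.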

[2] = NCI Yeast Anticancer Drug Screen. Data for the mec2-1 strain (AID 157); settings: S. cerevisiae mec2-1 strain, at 50.0 µM, hits give high values
Method in brief: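 Test agents were screened against the mec2-1 yeast strain, with defined DNA repair or cell cycle alteration. Growth was scored as inhibition against vehicle-only controls.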

[3] = NCI Yeast Anticancer Drug Screen. Data for the sgs1 mgt1 strain (AID 161);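 note: 0% = growth of cultures given vehicle only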; settings: S. cerevisiae sgs1 mgt1 strain, at 50.0 µM, hits give high values
Method in brief: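 Test agents were incubated with a DNA-repair-mutant yeast strain. Growth was then read and compared against vehicle-treated controls.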

[4] = NCI Yeast Anticancer Drug Screen. Data for the cln2 rad14 strain (AID 165);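 note: 0% = growth equal to vehicle treated cultures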; settings: S. cerevisiae cln2 rad14 strain, at 50.0 µM, hits give high values
Method in brief: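 Growth of compound-exposed yeast (cln2 rad14 genotype) measured and expressed as inhibition relative to vehicle.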

[5] = NCI Yeast Anticancer Drug Screen. Data for the bub3 strain (AID 167); settings: S. cerevisiae bub3 mutant strain, at 50.0 µM, hits give high values
Method in brief: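 Growth of a checkpoint-deficient yeast mutant is measured after compound exposure. Values represent inhibition relative to vehicle.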

[6] = NCI Yeast Anticancer Drug Screen. Data for the mlh1 rad18 strain (AID 175); settings: S. cerevisiae mlh1 rad18 strain growth inhibition; at 50.0 µM; hits give high values
Method in brief: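 In this whole-cell yeast screen, a strain with altered DNA damage repair is challenged with compound, and its growth is measured against matched vehicle-treated controls.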

Measured: growth inhibition

CC(C)(C)/C=C/N1N=NC(c2ccccc2)(c2ccccc2)C1=O
inactive: [1] 32.6% | [2] 19% | [3] 23.1% | [4] -13.2% | [5] 22.1% | [6] 26.7%

CC(=O)NC(CSC1=C2NC(=O)\C=C/C=C/C=C\C(C)C(O)CC(=O)/C(C)=C\CC(O)/C=C/C(C)C(O)C(C)C=C(C)C(=O)c3c(O)c(C)cc(c3C1=O)C2=O)C(=O)O (centres undefined)
inactive: [1] 1.1% | [2] 7.95% | [3] 36.6% | [4] 23.3% | [5] 15.4% | [6] 8.45%

OCC1CSCC1CO (centres undefined)
inactive: [1] 8.6% | [2] 12.8% | [3] -4.7% | [4] 15.3% | [5] 11.7% | [6] 3.5%

Nc1c(S(=O)(=O)O)cc(Nc2cccc(S(N)(=O)=O)c2)c2c1C(=O)c1ccccc1C2=O
inactive: [1] 5.05% | [2] 1.1% | [3] -42.4% | [4] -7.65% | [5] -17.1% | [6] 24.6%

CCC(C(=O)O)=C1CCCCC1
inactive: [1] 11.1% | [2] -8.15% | [3] -0.35% | [4] 9.15% | [5] 5.85% | [6] -3.9%

O=C1CCC(=O)Nc2ccc3nc4ccccc4c(c3c2)SCCCCCCCCCCCCSc2c3ccccc3nc3ccc(cc23)N1
inactive: [1] -22.4% | [2] -15.2% | [3] -15.2% | [4] -36.4% | [5] -8.4% | [6] -0.85%

c1csc(-c2nc3sc(-c4cccs4)nc3s2)c1
inactive: [1] 3.4% | [2] -9.75% | [3] 1.9% | [4] -18.8% | [5] -16.6% | [6] -2.4%

O=C1c2ccccc2CC12CCC1(CC2)OCCO1
inactive: [1] -14% | [2] -1% | [3] 3.55% | [4] 26.6% | [5] -12.5% | [6] -23.6%

C[n+]1cc(N)cc2ccccc21
inactive: [1] 1.65% | [2] -4.9% | [3] -6.75% | [4] 3.3% | [5] 9.8% | [6] -16.4%

NC(=O)N/N=C(/CC1C(=O)Oc2ccccc21)c1ccccc1O (centres undefined)
inactive: [1] -8.35% | [2] -4.7% | [3] -9.7% | [4] -14.3% | [5] -24.9% | [6] 14%

CCOC(=O)/C(C#N)=C/c1ccc(Br)cc1
inactive: [1] 15.7% | [2] 0.8% | [3] 0.3% | [4] -4.25% | [5] 7.5% | [6] 21.3%

O=CCCn1[nH]c(=O)ccc1=O
inactive: [1] 2.4% | [2] -4.65% | [3] 15.9% | [4] 20.2% | [5] 25.1% | [6] 12.9%

CC(=O)NCCc1ccc(OCc2ccccc2)cc1
inactive: [1] -7.15% | [2] 2.25% | [3] 3.7% | [4] -51.5% | [5] -19.4% | [6] -1.45%

COC(=O)CC(NC(=O)CNC(=O)OCc1ccccc1)C(=O)NCC(=O)Oc1ccc([N+](=O)[O-])cc1 (centres undefined)
inactive: [1] 21% | [2] 2% | [3] 18.8% | [4] 15.1% | [5] -0.65% | [6] 12%

CCO[Si](C)(CCC#N)OCC
inactive: [1] 6.05% | [2] -64% | [3] -12.7% | [4] 30.9% | [5] -31.6% | [6] 4.75%

O=c1[nH]cc([N+](=O)[O-])c(=O)[nH]1
inactive: [1] 14.3% | [2] 13.1% | [3] 8.25% | [4] 14.7% | [5] 16.9% | [6] 11.2%

O=C(O)C(CNCc1ccccc1)(c1ccccc1)c1ccccc1
inactive: [1] 5.55% | [2] -9.25% | [3] 10.3% | [4] 4.9% | [5] 1.3% | [6] 12.7%

O=C1CC2[C@@H](N3CCCC3)CCC(N1Cc1ccccc1)C2(O)O (some centres undefined)
inactive: [1] -6.75% | [2] -38% | [3] 1.2% | [4] -4.05% | [5] -19.8% | [6] 3.25%

N#CC(C(=O)O)=C1CCCCCC1
inactive: [1] 2.4% | [2] -1% | [3] 3.7% | [4] -1.8% | [5] 5.5% | [6] -0.8%

Nc1ccc([N+](=O)[O-])c2ccccc12
inactive: [1] 17.1% | [2] -8.75% | [3] 12.7% | [4] 10.8% | [5] 24.6% | [6] 12.7%

Cc1nc(/N=C(/N)N(C)C)[nH]c(=O)c1C
inactive: [1] 1.7% | [2] -27.6% | [3] -11.6% | [4] 3.7% | [5] 4.05% | [6] 19.9%

COC(=O)C1OCOC2C(CO)OCOC12 (centres undefined)
inactive: [1] 6.8% | [2] 23.1% | [3] -1.5% | [4] -49.4% | [5] 2.8% | [6] -7.85%

O=C(O)CNC(=O)c1ccc2cc(C(=O)N3CC(CCl)c4ccc([N+](=O)[O-])cc43)[nH]c2c1 (centres undefined)
inactive: [1] -6.45% | [2] -4% | [3] -3.95% | [4] -0.1% | [5] -34.3% | [6] -35%

Cc1ccc(N=C=S)cc1Cl
inactive: [1] 6.75% | [2] 9.65% | [3] 32.4% | [4] 6.55% | [5] 15.8% | [6] 27.9%

CCOc1ccccc1NC(=O)C1CCCCC1C(=O)O (centres undefined)
inactive: [1] 14.2% | [2] 16.7% | [3] 14.6% | [4] 25.6% | [5] 12.7% | [6] 7.8%

CC(=O)Nc1ccc(S(=O)(=O)Nc2cccc3ccccc23)cc1
inactive: [1] 23.2% | [2] 7.4% | [3] 18.6% | [4] 42.8% | [5] 57.6% | [6] 21.6%

Cc1ccc(N(C(=O)Nc2ccc(F)c(Cl)c2)C2=NCC(C)S2)cc1 (centres undefined)
inactive: [1] -57.5% | [2] -14.4% | [3] -45% | [4] -13.7% | [5] -5.05% | [6] -51.4%

O=C(O)C(Cc1ccccc1)NS(=O)(=O)Cc1ccccc1 (centres undefined)
inactive: [1] -14.1% | [2] -8.45% | [3] -4.5% | [4] -4.9% | [5] -8.2% | [6] -2.15%

CCOC(=O)C/C(O)=C(\N=Nc1nc[nH]c1C(N)=O)C(=O)OCC
inactive: [1] 1.2% | [2] 23.7% | [3] -9.9% | [4] -1.8% | [5] 16.1% | [6] -0.65%

Cc1ccc(S(=O)(=O)OCC(c2ccc(Cl)cc2)c2ccccc2Cl)cc1 (centres undefined)
inactive: [1] 14.6% | [2] 1.9% | [3] 3.6% | [4] 11.4% | [5] -1.15% | [6] 1.85%

O=C(O)c1cc2c([nH]1)-c1cccnc1C(=O)C2=O
inactive: [1] -9.6% | [2] -11.3% | [3] -15.8% | [4] -18.8% | [5] -1.4% | [6] 14.1%

O=C(c1ccccc1)c1ccccc1O
inactive: [1] -16.6% | [2] -10.7% | [3] 11.4% | [4] 6.95% | [5] 10.7% | [6] 2.9%

O=[N+]([O-])c1ccc(C=C2C=c3ccccc3=C2)cc1
inactive: [1] 5.8% | [2] 1.1% | [3] -14.4% | [4] -28.9% | [5] 5.3% | [6] 7.3%

CN1C(=O)C=C(C=Nc2ccc(-c3ccccc3)cc2)C2CCCCC21 (centres undefined)
inactive: [1] 0.85% | [2] -8.75% | [3] -8.05% | [4] 6.55% | [5] 11.5% | [6] 6.75%

CC(=O)N1Cc2cncnc2C1
inactive: [1] -0.8% | [2] 5.95% | [3] -2.5% | [4] -17.1% | [5] -0.95% | [6] 23.7%

Cc1cc(C)c(C(CC(=O)O)C(CC(=O)O)c2c(C)cc(C)cc2C)c(C)c1 (centres undefined)
inactive: [1] -0.25% | [2] 1.5% | [3] -16.6% | [4] -21.4% | [5] -6.85% | [6] 32.4%

NC(=S)NN/C=C(\C=Nc1ccccc1)[N+](=O)[O-]
inactive: [1] 8.15% | [2] -3.3% | [3] 4.15% | [4] 0.4% | [5] 0.15% | [6] 1%

CS(=O)c1nsc(S(C)=O)c1C#N (centres undefined)
inactive: [1] 1.05% | [2] -9.7% | [3] -1.5% | [4] -35.6% | [5] -9.95% | [6] -10.6%

CCCCN(Cc1ccccc1)C(=O)NC(C)(C)C
inactive: [1] 2.15% | [2] 33.9% | [3] 8.1% | [4] 3.45% | [5] 25.8% | [6] 18.6%
